Test results taken from the supplement of paper PMC10849652.
Targets with a hit are over-represented here; the source holds about 8,800 in all. About 0.5% of all pairs of compound and target were hits. A number with no mark means an inactive call.

Key:
Assay in all cases: log2 fold change, soluble protein after heating vs DMSO (PISA); higher = thermal stabilisation; K562 lysate, 10 uM; active = over 0.2 and 3.5 SD of the protein, either way, in both replicates (recomputed)
[1] = compound: NCC(=O)Nc1ccc(-n2nc(C(F)(F)F)cc2-c2ccc3c(ccc4ccccc43)c2)cc1
Outline: (§1)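 To prepare the extract, K562 pellets were dounce-homogenised in PBS pH 7.4 with 1 mM MgCl2, giving crude material at 1 mg/mL protein. This was treated with 10 μM compound for 30 min, then heated in aliquots for 3 min over 48°C-58°C before pooling and addition of NP-40 to 0.5% at 4°C. Centrifugation at 21,000xg for 90 min left soluble protein in the supernatant, which TMTpro 16plex LC-MS/MS quantified with equalised channel sums. Results are log-two fold changes in thermal stability compared with solvent controls, from duplicates.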

vorinostat = compound: O=C(CCCCCCC(=O)Nc1ccccc1)NO [vorinostat]
Outline: as §1

silmitasertib = compound: O=C(O)c1ccc2c(c1)nc(Nc1cccc(Cl)c1)c1ccncc12 [silmitasertib]
Outline: as §1

[2] = compound: O=C1NC(=O)C(c2cnc3ccccn23)=C1c1cn2c3c(cc(F)cc13)CN(C(=O)N1CCCCC1)CC2
Outline: as §1

entospletinib = compound: c1cn2cc(-c3ccc4cn[nH]c4c3)nc(Nc3ccc(N4CCOCC4)cc3)c2n1 [entospletinib]
Outline: as §1

UniProt P84157, sequence (P84157 whole entry, looked up): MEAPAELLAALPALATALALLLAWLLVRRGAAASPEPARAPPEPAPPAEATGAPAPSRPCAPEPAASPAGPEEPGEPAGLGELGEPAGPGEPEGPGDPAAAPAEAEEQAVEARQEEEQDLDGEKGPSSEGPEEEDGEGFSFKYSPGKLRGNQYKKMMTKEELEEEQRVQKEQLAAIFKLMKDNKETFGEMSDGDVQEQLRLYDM
UniProt Q9Y639, sequence (Q9Y639 whole entry, looked up): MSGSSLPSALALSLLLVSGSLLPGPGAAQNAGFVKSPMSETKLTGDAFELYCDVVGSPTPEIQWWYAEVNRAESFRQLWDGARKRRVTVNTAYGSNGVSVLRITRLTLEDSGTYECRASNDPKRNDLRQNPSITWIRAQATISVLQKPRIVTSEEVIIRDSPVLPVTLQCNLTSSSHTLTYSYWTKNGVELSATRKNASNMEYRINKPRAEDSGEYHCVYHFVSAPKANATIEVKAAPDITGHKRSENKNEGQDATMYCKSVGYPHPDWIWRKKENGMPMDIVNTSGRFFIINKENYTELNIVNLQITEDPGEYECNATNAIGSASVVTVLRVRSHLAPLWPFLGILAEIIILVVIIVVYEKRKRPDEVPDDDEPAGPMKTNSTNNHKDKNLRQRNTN
UniProt Q96DH6, sequence (Q96DH6 whole entry, looked up): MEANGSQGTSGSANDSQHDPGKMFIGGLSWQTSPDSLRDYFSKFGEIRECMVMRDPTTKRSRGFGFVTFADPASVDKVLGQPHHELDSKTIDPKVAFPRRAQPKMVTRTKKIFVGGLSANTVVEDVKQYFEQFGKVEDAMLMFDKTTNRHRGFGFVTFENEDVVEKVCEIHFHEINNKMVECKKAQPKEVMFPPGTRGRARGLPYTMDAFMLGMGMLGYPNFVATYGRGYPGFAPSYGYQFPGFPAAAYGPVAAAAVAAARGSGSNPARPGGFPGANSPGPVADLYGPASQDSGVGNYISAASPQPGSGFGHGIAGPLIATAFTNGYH
UniProt Q9BYG3, sequence (Q9BYG3 whole entry, looked up): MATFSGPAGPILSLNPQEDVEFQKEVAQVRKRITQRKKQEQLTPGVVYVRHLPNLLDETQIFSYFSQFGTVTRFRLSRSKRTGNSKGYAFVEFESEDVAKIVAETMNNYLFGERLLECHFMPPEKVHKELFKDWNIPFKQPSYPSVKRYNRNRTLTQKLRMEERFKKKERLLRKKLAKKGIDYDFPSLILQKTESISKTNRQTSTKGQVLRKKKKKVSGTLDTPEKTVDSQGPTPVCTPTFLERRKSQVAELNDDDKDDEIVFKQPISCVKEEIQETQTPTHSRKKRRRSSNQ
UniProt Q9H4L5, sequence (Q9H4L5 whole entry, looked up): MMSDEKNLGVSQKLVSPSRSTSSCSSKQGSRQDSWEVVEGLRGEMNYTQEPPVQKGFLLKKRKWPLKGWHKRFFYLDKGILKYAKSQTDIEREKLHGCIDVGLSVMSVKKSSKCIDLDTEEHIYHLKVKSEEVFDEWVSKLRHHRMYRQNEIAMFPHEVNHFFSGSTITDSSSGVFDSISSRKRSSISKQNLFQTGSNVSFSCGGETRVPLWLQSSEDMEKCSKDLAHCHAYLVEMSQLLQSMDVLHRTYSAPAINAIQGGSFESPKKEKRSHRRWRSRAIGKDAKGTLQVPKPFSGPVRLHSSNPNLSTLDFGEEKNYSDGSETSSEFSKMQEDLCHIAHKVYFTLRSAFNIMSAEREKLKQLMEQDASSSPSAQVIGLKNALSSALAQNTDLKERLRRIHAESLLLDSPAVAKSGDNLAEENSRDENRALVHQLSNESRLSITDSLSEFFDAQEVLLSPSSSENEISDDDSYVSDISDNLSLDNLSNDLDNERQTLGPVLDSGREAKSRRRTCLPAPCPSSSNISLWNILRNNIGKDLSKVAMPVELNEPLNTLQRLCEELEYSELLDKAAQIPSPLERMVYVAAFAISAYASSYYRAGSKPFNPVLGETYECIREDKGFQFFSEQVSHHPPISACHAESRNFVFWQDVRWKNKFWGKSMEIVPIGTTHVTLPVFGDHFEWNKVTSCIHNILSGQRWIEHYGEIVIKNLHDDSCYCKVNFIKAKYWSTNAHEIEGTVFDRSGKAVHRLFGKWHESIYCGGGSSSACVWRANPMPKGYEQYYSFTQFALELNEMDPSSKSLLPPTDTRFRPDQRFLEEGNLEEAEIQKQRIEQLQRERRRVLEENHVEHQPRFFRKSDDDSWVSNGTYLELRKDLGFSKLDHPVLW
UniProt P40261, sequence (P40261 whole entry, looked up): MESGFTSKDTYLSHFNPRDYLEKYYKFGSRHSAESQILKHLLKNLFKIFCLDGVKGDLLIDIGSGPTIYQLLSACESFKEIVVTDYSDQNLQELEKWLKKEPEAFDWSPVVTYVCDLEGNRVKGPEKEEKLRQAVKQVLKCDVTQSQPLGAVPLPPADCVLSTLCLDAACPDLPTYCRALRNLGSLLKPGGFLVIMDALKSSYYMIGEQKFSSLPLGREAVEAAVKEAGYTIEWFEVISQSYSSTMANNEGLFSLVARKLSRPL
UniProt Q9BSD7, sequence (Q9BSD7 whole entry, looked up): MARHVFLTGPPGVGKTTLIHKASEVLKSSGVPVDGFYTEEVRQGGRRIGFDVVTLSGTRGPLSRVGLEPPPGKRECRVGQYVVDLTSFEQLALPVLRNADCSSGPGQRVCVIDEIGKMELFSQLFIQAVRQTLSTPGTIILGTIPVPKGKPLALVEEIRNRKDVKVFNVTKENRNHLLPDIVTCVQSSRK
UniProt O94832, sequence (O94832 whole entry, looked up): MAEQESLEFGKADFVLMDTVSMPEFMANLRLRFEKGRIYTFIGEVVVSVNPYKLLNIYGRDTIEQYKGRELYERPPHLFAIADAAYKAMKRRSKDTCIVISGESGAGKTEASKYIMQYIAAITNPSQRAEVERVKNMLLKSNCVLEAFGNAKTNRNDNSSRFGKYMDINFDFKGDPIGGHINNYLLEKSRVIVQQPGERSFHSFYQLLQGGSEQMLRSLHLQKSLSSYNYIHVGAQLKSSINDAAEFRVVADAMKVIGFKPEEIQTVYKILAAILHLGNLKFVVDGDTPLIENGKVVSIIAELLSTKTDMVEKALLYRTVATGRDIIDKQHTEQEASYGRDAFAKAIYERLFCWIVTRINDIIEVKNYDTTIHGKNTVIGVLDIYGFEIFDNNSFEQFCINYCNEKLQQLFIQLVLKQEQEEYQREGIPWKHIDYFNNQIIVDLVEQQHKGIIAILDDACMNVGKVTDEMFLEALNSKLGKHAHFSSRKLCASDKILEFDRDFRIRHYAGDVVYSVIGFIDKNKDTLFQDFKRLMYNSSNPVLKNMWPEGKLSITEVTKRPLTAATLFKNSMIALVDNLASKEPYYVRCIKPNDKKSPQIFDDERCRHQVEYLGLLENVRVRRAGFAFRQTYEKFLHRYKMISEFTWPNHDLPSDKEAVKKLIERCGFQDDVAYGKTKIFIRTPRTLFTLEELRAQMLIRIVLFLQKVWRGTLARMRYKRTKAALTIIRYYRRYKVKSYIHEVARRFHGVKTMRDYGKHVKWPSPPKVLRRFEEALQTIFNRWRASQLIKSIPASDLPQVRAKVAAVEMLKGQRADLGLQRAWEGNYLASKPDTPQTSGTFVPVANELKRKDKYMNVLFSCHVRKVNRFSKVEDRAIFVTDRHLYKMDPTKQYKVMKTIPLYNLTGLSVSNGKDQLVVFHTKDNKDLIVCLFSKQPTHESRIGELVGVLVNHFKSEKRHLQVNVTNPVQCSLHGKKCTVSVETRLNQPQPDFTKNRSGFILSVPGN
UniProt Q969R2, sequence (Q969R2 whole entry, looked up): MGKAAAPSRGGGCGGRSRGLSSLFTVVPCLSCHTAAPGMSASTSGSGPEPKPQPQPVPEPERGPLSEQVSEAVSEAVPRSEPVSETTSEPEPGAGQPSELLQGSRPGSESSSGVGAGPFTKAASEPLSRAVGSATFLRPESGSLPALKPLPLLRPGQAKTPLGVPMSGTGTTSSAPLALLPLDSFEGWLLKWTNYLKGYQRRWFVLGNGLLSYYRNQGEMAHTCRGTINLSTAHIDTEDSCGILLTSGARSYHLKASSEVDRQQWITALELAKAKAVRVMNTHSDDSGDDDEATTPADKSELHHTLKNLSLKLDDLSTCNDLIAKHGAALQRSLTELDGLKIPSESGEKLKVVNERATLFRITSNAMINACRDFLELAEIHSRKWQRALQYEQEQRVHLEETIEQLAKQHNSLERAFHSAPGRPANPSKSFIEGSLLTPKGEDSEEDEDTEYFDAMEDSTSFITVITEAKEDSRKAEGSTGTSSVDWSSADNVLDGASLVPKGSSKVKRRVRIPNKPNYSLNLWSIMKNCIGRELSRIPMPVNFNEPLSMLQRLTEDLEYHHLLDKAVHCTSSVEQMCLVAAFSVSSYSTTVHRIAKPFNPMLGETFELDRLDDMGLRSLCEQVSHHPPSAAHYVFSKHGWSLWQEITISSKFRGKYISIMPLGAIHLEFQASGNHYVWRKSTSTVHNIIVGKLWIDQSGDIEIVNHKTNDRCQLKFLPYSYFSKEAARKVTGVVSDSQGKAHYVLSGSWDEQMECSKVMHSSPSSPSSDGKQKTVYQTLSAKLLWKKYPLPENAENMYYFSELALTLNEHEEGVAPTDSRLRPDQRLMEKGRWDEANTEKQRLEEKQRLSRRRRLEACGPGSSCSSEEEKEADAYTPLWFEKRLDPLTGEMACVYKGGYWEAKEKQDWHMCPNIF
UniProt Q5JRK9, sequence (Q5JRK9 whole entry, looked up): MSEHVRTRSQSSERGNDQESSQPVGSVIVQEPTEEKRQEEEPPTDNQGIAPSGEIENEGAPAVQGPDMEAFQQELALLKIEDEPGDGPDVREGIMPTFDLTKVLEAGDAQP
UniProt P03928, sequence (P03928 whole entry, looked up): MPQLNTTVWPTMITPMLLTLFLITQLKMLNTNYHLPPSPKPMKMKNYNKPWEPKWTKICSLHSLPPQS
UniProt Q15102, sequence (Q15102 whole entry, looked up): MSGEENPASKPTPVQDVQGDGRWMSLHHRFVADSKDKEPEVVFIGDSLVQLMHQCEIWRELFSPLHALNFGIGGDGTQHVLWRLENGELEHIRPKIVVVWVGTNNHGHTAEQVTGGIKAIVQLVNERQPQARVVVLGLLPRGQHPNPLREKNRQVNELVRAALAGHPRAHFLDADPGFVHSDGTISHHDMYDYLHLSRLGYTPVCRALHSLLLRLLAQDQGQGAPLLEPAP

Row | Target | log2 fold change [1] | log2 fold change (vorinostat) | log2 fold change (silmitasertib) | log2 fold change [2] | log2 fold change (entospletinib)
1 | MYBL2 (UniProt P10244) | -0.03 | -0.333 (active) | 0.003 | 0.008 | 0.025
2 | PAPOLG (UniProt Q9BWT3) | -0.037 | -0.369 (active) | 0.209 | 0.066 | -0.013
3 | NPTN (UniProt Q9Y639) | 0.067 | 0.078 | -0.031 | 0.04 | 0.096
4 | NEK7 (UniProt Q8TDX7) | -0.037 | -0.338 (active) | 0.105 | 0.003 | 0.012
5 | MYH11 isoform 2 (UniProt P35749) | 0.014 | 0.042 | 0.02 | -0.005 | 0.013
6 | MT-ATP8 (UniProt P03928) | 0.056 | 0.155 | -0.026 | 0.08 | -0.009
7 | NUF2 (UniProt Q9BZD4) | 0.005 | -0.242 (active) | 0.017 | 0.008 | 0.016
8 | MTOR (UniProt P42345) | -0.035 | -0.305 (active) | 0.146 | -0.013 | -0.024
9 | MTMR6 (UniProt Q9Y217) | -0.018 | -0.276 (active) | 0.027 | -0.027 | 0.003
10 | NAA30 (UniProt Q147X3) | -0.019 | -0.235 (active) | 0.047 | 0.009 | -0.003
11 | NFAT5 isoform 5 (UniProt O94916) | 0.033 | -0.026 | 0.037 | 0.016 | -0.061
12 | PBK (UniProt Q96KB5) | -0.029 | -0.269 (active) | 0.013 | -0.021 | 0.035
13 | OSBPL3 isoform 2 (UniProt Q9H4L5) | -0.087 | -0.36 (active) | 0.402 (active) | 0.062 | 0.052
14 | MYO1D (UniProt O94832) | 0.046 | -0.418 (active) | 0.012 | -0.027 | -0.002
15 | PANK1 (UniProt Q8TE04) | 0.01 | -0.084 | 0.004 | -0.039 | 0.08
16 | NELFCD (UniProt Q8IXH7) | 0.023 | -0.322 (active) | 0.049 | -0.005 | 0.032
17 | MRPS18A isoform 2 (UniProt Q9NVS2) | 0.008 | 0.021 | 0.048 | 0.019 | -0.052
18 | NEK9 (UniProt Q8TD19) | -0.03 | -0.45 (active) | 0.052 | -0.013 | 0.013
19 | MYOM1 (UniProt P52179) | 0.062 | 0.055 | 0.014 | 0.292 | 0.028
20 | NUDT5 (UniProt Q9UKK9) | -0.018 | 0.1 | -0.021 | 0.02 | 0.012
21 | NPM3 (UniProt O75607) | -0.049 | -0.012 | 0.021 | -0.019 | -0.037
22 | MYCBP2 (UniProt O75592) | 0.031 | -0.223 (active) | -0.002 | 0.007 | -0.002
23 | MT-CYB (UniProt P00156) | -0.064 | 0.158 | 0.031 | 0.118 | 0.174
24 | MRPS12 (UniProt O15235) | -0.005 | -0.35 (active) | -0.011 | -0.013 | -0.046
25 | N4BP2 (UniProt Q86UW6) | -0.075 | -0.369 (active) | -0.004 | -0.001 | -0.029
26 | PAFAH1B3 (UniProt Q15102) | -0.013 | -0.179 | 0.041 | 0.003 | -0.052
27 | NCK1 (UniProt P16333) | 0.048 | -0.281 (active) | 0.01 | -0.014 | 0.019

Row | Target | log2 fold change [1] | log2 fold change (vorinostat) | log2 fold change (silmitasertib) | log2 fold change [2] | log2 fold change (entospletinib)
28 | NTPCR (UniProt Q9BSD7) | 0.014 | -0.331 (active) | 0.029 | 0.003 | 0.059
29 | OARD1 (UniProt Q9Y530) | -0.021 | -0.456 (active) | 0.051 | 0.02 | 0.024
30 | OSBP2 (UniProt Q969R2) | 0.025 | 0.055 | -0.147 | 0.023 | -0.102
31 | NNT (UniProt Q13423) | 0.02 | 0.023 | -0.001 | -0.036 | -0.01
32 | NIFK (UniProt Q9BYG3) | 0.063 | 0.063 | -0.001 | 0.047 | 0.044
33 | NDUFS1 isoform 2 (UniProt P28331) | -0.006 | 0.118 | 0.032 | -0.052 | -0.014
34 | MSH2 (UniProt P43246) | 0.006 | -0.287 (active) | 0.027 | -0.022 | 0.034
35 | PAGE2B (UniProt Q5JRK9) | 0.057 | 0.474 (active) | -0.001 | 0.02 | 0.017
36 | NADK2 (UniProt Q4G0N4) | -0.002 | -0.106 | 0.044 | 0.003 | -0.001
37 | NAA38 isoform 2 (UniProt Q9BRA0) | -0.015 | -0.088 | 0.009 | 0.04 | -0.035
38 | NEBL (UniProt O76041) | 0.056 | 0.207 | 0.052 | -0.026 | -0.018
39 | NFATC1 (UniProt O95644) | 0.014 | -0.364 (active) | 0.07 | 0.033 | -0.047
40 | NFKBIB (UniProt Q15653) | -0.052 | -0.204 | 0.04 | 0.024 | 0
41 | NARF (UniProt Q9UHQ1) | -0.05 | -0.243 (active) | -0.016 | -0.008 | -0.054
42 | NFATC2 (UniProt Q13469) | 0.02 | -0.411 (active) | 0.021 | 0.044 | -0.062
43 | MRPL58 (UniProt Q14197) | 0.02 | -0.053 | -0.008 | 0.038 | 0.041
44 | MXRA7 (UniProt P84157) | 0.118 | 0.262 | -0.102 | 0.099 | 0.021
45 | MRPS31 (UniProt Q92665) | 0.058 | 0.021 | -0.046 | -0.001 | 0
46 | NUMBL (UniProt Q9Y6R0) | 0.04 | -0.237 | 0.201 | 0.021 | 0.102
47 | NNMT (UniProt P40261) | 0.014 | -0.104 | 0.014 | 0.03 | -0.004
48 | MSI2 (UniProt Q96DH6) | 0.053 | -0.046 | -0.021 | -0.052 | 0.033
49 | NUDT6 (UniProt P53370) | 0.128 | 0.038 | -0.096 | 0.02 | -0.225
50 | NIT2 (UniProt Q9NQR4) | -0.001 | 0.346 (active) | -0.001 | -0.007 | 0.004
51 | NOB1 (UniProt Q9ULX3) | 0.017 | -0.128 | 0.048 | -0.024 | 0.024
52 | NCAPG (UniProt Q9BPX3) | -0.001 | -0.283 (active) | 0.029 | -0.003 | -0.002
53 | MTA3 (UniProt Q9BTC8) | 0.021 | -0.278 (active) | -0.017 | -0.021 | 0.012
